Active and inactive are the calls of the source. The calls were made as follows: active = hit-call score of the fitted dose curve at least 0.9, where 1 is the maximum; inactive = score below 0.9.

Read-out in this assay: Heat shock 70 kDa protein 1 (HSPA1A), gene 3303
Briefly: LTEA_HepaRG_HSPA1A: Life Technologies and Expression Analysis (LTEA) Assay for Heat shock 70 kDa protein 1 (HSPA1A) using HepaRG (AID 2283502). Conditions: mRNA level, 48 h; actives raise or lower the signal. The protocol: LTEA_HepaRG is a cell based, multiplexed-readout assay that uses HepaRG, a human liver cell line, with measurements taken at 48 hours after chemical dosing on a 96-well plate.LTEA_HepaRG_HSPA1A is one of 102 assay component(s) measured in the LTEA HepaRG cell culture assay. It is a marker of Oxidative Stress.Data from the assay component LTEA_HepaRG_HSPA1A was analyzed into 1 endpoint. This assay endpoint, LTEA_HepaRG_HSPA1A, was analyzed with bidirectional fitting relative to DMSO as the negative control and baseline of activity. Using a type of inducible reporter, measures of mRNA induction for gain or loss-of-signal activity can be used to understand regulation of transcription factor activity. To generalize the intended target to other relatable targets, this assay endpoint is annotated to the dna binding intended target family, where the subfamily is heat shock protein.
A total of 1060 chemcials from the ToxCast library were tested in eight-point concentration-response experiments. Cell culture and cytotoxicity assays were conducted at Thermo Fisher Scientific's Custom Services facility (Madison, WI). A single lot of human HepaRG cells (Thermo Fisher Scientific, Frederick, MD) was used for the cell culture experiments. 96-well format collagen type I coated plates of human HepaRG cells were prepared using established methods. Briefly, cryopreserved HepaRG cells were thawed, plated at a density of approximately 100,000 cells/well in HepaRG Thaw, Plate, and General Purpose media (HPRG770, Thermo Fisher Scientific), and incubated for 48 hours. 0.5% DMSO was selected as vehicle control to balance the requisite need of DMSO in HepaRG cultures to maintain differentiation (for example, baseline metabolism, proportions of hepatocytes vs. cholangiocytes), while enabling further hepatic receptor pathway activation (for example, PXR and CAR) in response to chemical exposure. 48 hours after plating, the culture medium was replaced with HepaRG Serum-Free Incudtion Media. Cells were exposed to each test chemical in duplicate and maintained in CO2 incubators for another 48 hours. Chemical plates were thawed to room temperature and 200x concentrations of treatment groups were prepared. 8-point conentration-reponse curves were made with the highest exposure at 100 uM, followed by half-log dilutions, all in 0.5% DMSO. Each test plate contained variouse controls, induction positive controls (1mM phenobarbital), cytotoxicity positive controls ([…] aflatoxin B1), vehicle controls (0.5% DMSO), and total lysis controls (0.5% DMSO). Cell morphology images were taken using an Essen IncuCyte FLR automated microscope, with six 96-well plates imaged in about 24 minutes. Images were captured and exported and JPEG files. Spent culture media was transfered to black-well plates for the LDH assay, and remaining media was sorted at -80 C for later use. Cells were treated with RLT buffer and frozen until shipped for gene expression analysis. Total RNA was isolated from the cell suspension in 75 uL of Buffer RLT (Qiagen, Germantown, MD 20874) by Quintiles/Expression Analysis (Durham, NC) using a custom isolation procedure. Total RNA from each plate well was transferred to a preamplification plate. Fluidigm's 96.96 Dynamic ArrayTM (Fluidigm, Amsterdam, the Netherlands) technology was used for gene expression analyses by quantitative reverse transcription polymerase chain reaction (qRT-PCR, performed by Quintiles/Expression Analysis, Durham, NC)89. Standard TaqManTM Assays (Applied Biosystems/ThermoFisher Scientific, Foster City, CA) were used to assess the expression of 93 genes selected based on their selectivity and sensitivity to important hepatic receptors known to be modulated by environmental chemicals; importance in human hepatocyte functionality; and hepatotoxicity. […]
Regarding `CSC1=N[C@@](C)(c2ccccc2)C(=O)N1Nc1ccccc1`, the call was inactive. For `CCOP(=S)(OCC)Oc1ccc2c(C)c(Cl)c(=O)oc2c1`, the result was inactive.

On to `COc1cc(OC)nc(Sc2cccc(Cl)c2C(=O)O)n1`, for which the call was inactive. `Cc1nn(-c2cc(NS(C)(=O)=O)c(Cl)cc2Cl)c(=O)n1C(F)F`: the compound was classed as inactive. Regarding `CCC(CC)Nc1c([N+](=O)[O-])cc(C)c(C)c1[N+](=O)[O-]`, the call was inactive. The same measure, in the same setting: to `Nc1nc(N)nc(NC2CC2)n1` belongs “inactive”; to `COP(=O)(OC)C(O)C(Cl)(Cl)Cl` (stereo not given), “inactive”; to `CCOC(=O)COc1cc(-c2nn(C)c(OC(F)F)c2Cl)c(F)cc1Cl`, “inactive”. On to `CSc1nnc(C(C)(C)C)c(=O)n1N`, for which the result was inactive. Regarding `O=[N+]([O-])c1cc(C(F)(F)F)c(Cl)c([N+](=O)[O-])c1Nc1ncc(C(F)(F)F)cc1Cl`, the call was inactive. On to `N#CSCSC#N`, for which the outcome was inactive. `CN1COCN(Cc2cnc(Cl)s2)C1=N[N+](=O)[O-]`: the call was inactive. On the same count and under the same terms, to `CCC(=O)Nc1ccc(Cl)c(Cl)c1` belongs “inactive”; to `CCOC(=O)CC(SP(=O)(OC)OC)C(=O)OCC` (stereo not given), “inactive”; to `CCCCOC(=O)[C@@H](C)Oc1ccc(Oc2ccc(C#N)cc2F)cc1`, “inactive”. For `CC(C)=CC1C(C(=O)OCN2C(=O)C3=C(CCCC3)C2=O)C1(C)C` (stereo not given), the compound was classed as inactive. In the case of `Cc1ccn2nc(S(=O)(=O)Nc3c(F)cccc3F)nc2n1`, the result was inactive. As to `C[N+]1(C)CCCCC1`, the call was inactive. For the compound `COc1ccc(C(=CC(=O)N2CCOCC2)c2ccc(Cl)cc2)cc1OC`, the compound was called inactive. Regarding `CCOP(=S)(OCC)Oc1cc(C)nc(C(C)C)n1`, the compound was called inactive. `O=c1ccc(=O)[nH][nH]1`: the result was inactive. Consider `CCOP(=O)(OCC)Oc1cc(C)nc(C(C)C)n1`, for which the call was inactive. In the case of `COP(=O)(NC(C)=O)SC` (stereo not given), the outcome was inactive. Regarding `C=C(C)[C@H]1Cc2c(ccc3c2O[C@@H]2COc4cc(OC)c(OC)cc4[C@@H]2C3=O)O1`, the AC50 was 28.9 µM (active). In the case of `CCOP(=S)(OCC)OC(Cl)C(Cl)(Cl)Cl` (stereo not given), the outcome was inactive. As for `CCC(=NOC/C=C/Cl)C1=C(O)CC(C2CCOCC2)CC1=O` (stereo not given), the outcome was inactive. On the same count and under the same terms, to `COP(=O)(OC)SCn1c(=O)oc2cc(Cl)cnc21` belongs “inactive”. Same read-out and setting: then `CNC(=O)ON=C(C)SC`, with “inactive”; and `CC(C)[C@H](C(=O)O[C@H](C#N)c1cccc(Oc2ccccc2)c1)c1ccc(Cl)cc1`, with “inactive”.

In the case of `CCCOCC(=Nc1ccc(Cl)cc1C(F)(F)F)n1ccnc1`, the AC50 was 81.9 µM (active). As to `CN(C)[C@@H]1C(=O)C(C(N)=O)=C(O)[C@@]2(O)C(=O)C3=C(O)c4c(O)cccc4[C@@](C)(O)[C@H]3[C@H](O)[C@@H]12`, the compound was classed as inactive.

With `CCOP(=O)(SC(C)CC)N1CCSC1=O` (stereo not given), the outcome was inactive.

For the compound `CC(COc1ccc(Oc2ccccc2)cc1)Oc1ccccn1` (stereo not given), the compound was called inactive. As to `CCc1cccc(CC)c1N(COC)C(=O)CCl`, the compound was called inactive. `CN(C)C(=O)Nc1cccc(C(F)(F)F)c1`: the result was inactive.

For the compound `O=C(O)c1cc(Oc2ccc(C(F)(F)F)cc2Cl)ccc1[N+](=O)[O-]`, the outcome was inactive. As to `CCOP(=S)(OCC)Oc1ccc([N+](=O)[O-])cc1`, the compound was called inactive. Consider `CCCSP(=O)(OCC)Oc1ccc(Br)cc1Cl` (stereo not given), for which the result was inactive. Consider `CCOP(=O)(NC(C)C)Oc1ccc(SC)c(C)c1` (stereo not given), for which the call was inactive.

With `CCCCSP(=O)(SCCCC)SCCCC`, the outcome was inactive.

The record behind these values is PubChem BioAssay (EPA / NIEHS).
